LMP1 NFkB inh = EBV LMP1-driven NF-kappaB luciferase reporter inhibitors, primary screen, cell-based, luminescence, single point. hit rate 0.69% among 350,000. AID 504558, 2011. LMP1-induced NF-kappaB luciferase reporter cells. inhibition, % at 12.5 µM; in the data active means inhibition above about 41%; inconclusive means no clear call, values can overlap the other calls;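 further: 0% = neutral control wells and 100% = reference inhibitor control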
Shn3 3UTR inh = reduction of Shn3 3'UTR firefly luciferase signal, primary screen, Schnurri-3 inhibitor project, cell-based, Clone20 osteoblasts, set 2 | inhibition, % at 12.5 µM | hit rate 0.52% among 360,000 | Clone20 osteoblast Shn3 3'UTR firefly luciferase, 24 h;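 active means mean inhibition of at least 75% with every replicate also reaching 75%; inconclusive means mean inhibition at least 75% but some replicate below; inactive means mean inhibition below 75%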;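 further: 0% = median of neutral control wells and 100% = pilot-screen positive control compound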
TRPM1 prom inh = inhibitors of MITF-dependent TRPM1 promoter reporter, primary screen, cell-based, SK-MEL-5, single point, luciferase; hit rate 0.83% among 330,000; SK-MEL-5 TRPM1 promoter luciferase, 24 h; inhibition, % at 12.5 µM; AID 488899, 2010;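 active means mean inhibition across replicates of 60% or more, whatever share of single replicates reaches that level; inconclusive means some that reach 60%, reason not given; inactive means mean inhibition across replicates below 60%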
TROY NFkB inh = inhibitors of TROY-driven NF-kB signaling, primary screen, Q293 LMP1-TROYcd cells, NF-kB luciferase, uHTS | AID 1347056, 2019 | Q293 LMP1-TROYcd NF-kB luciferase reporter, 4 h | hit rate 0.98% among 360,000 | inhibition, % at 10 µM;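 active means compounds whose plate-normalised and pattern-corrected inhibition of the luciferase reporter signal at the single screening dose is 50% or more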
Peg3 promoter = Peg3 promoter-driven luciferase inhibitors, primary screen, cell-based, HeLa, luciferase luminescence; inhibition, % at 20 µM; HeLa PEG-Prom luciferase reporter, overnight; hit rate 1.7% among 360,000;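 active means inhibition of at least 50% at 20 µM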
TWEAK-Fn14 inh = inhibitors of TWEAK-Fn14 signaling, primary screen, luciferase reporter cells, uHTS; TWEAK-stimulated Fn14 reporter cells, luciferase luminescence, 8 h; inhibition, % at 10 µM; hit rate 2% among 360,000; AID 1159606, 2016; in the data active means inhibition above about 50%
Numbers without * were called inactive; ? = inconclusive; . = not tested or not shown. This is a sample that favours compounds with a hit; in the whole collection about 4.1% have one here.

SMILES | LMP1 NFkB inh | Shn3 3UTR inh | TRPM1 prom inh | TROY NFkB inh | Peg3 promoter | TWEAK-Fn14 inh
CCC(NC(=S)NC1CCCCC1)c1ccc(C(C)C)cc1 (centres undefined) | 3 | 26 | 3 | 4 | 41 | 18
CCCCC(=O)Nc1ccc(C(=O)NNC(=O)c2ccccc2Br)cc1 | -6 | -7 | 0 | 13 | 13 | 0
CN(C)S(=O)(=O)c1ccc(Cl)c(C(=O)NCCNC(=O)c2cc(S(=O)(=O)N(C)C)ccc2Cl)c1 | 71* | 10 | 7 | -12 | 9 | -9
CCOC(=O)N1C(=O)[C@@](CC)(c2ccccc2)N1C(=O)OCC | 5 | -10 | 75* | -12 | 34 | 21
CN(C)CCCN(C(=O)c1cc2cc([N+](=O)[O-])ccc2s1)c1nc2cc3c(cc2s1)OCCO3 | -81 | 66 | 87* | 64* | 101* | -334
O=C(NC(=O)c1c(F)cccc1F)Nc1cccc(Oc2ncc(Cl)cn2)c1 | -9 | -2 | 3 | 8 | 15 | 21
CCCCCCCn1c(=O)c(C(=O)OC)c(N)c2ccccc21 | 14 | 69 | 20 | 39 | 16 | 51*
Cc1ccc(OCCC(=O)OCC(=O)Nc2cc(S(=O)(=O)N(C)C)ccc2C)cc1 | -7 | -40 | 1 | 3 | 11 | -1
CN(CC(=O)Nc1cccnc1)S(=O)(=O)c1ccc(Br)cc1 | 50* | 0 | 2 | 17 | 18 | -12
O=C(O)c1cc2nc3c(c(C(F)(F)F)n2n1)CCCC3 | 7 | 8 | 2 | 12 | 2 | 13
CCOc1ccc(NS(=O)(=O)c2ccc(NS(C)(=O)=O)cc2)cc1 | 5 | 27 | -7 | 10 | 11 | -14
C=CCN=C1NN=C(c2ccc3c(c2)OCCO3)CS1 | 47* | -10 | 69* | 69* | 2 | 67*
Cc1ccc(C(=O)NNc2ncnc3c2cnn3C)cc1 | -3 | 7 | -9 | -6 | 3 | -22
C[C@H](NC(=O)c1nc[nH]c1C(=O)NC1CCN(C(=O)OC(C)(C)C)CC1)C(=O)OCc1ccccc1 | -1 | 5 | 3 | -4 | -16 | -6
O=C(c1ccccc1)c1c[nH]c(C(=O)NCCCn2ccnc2)c1 | 11 | -4 | 4 | 4 | 16 | -29
Cc1cccc(OCCN2CSC(=S)N(C)C2)c1 | 25 | -3 | 21 | -8 | 57* | 0
COc1ccc(C(=O)Nc2ccc(Br)cc2F)cc1S(=O)(=O)N1CCCC1 | -6 | 25 | -6 | 10 | -4 | 18
Cc1nn(Cc2ccc(Cl)cc2)c(C)c1NC(=O)c1noc2c1CCc1ccccc1-2 | 6 | 11 | -10 | 57* | 19 | 69*
CCCOc1ccc(/C=C2/C(=O)ON=C2C)cc1Cl | 10 | 6 | 14 | 8 | 65* | -4
Cc1ccsc1CN(C)c1ncnc2ccc(-c3ccoc3)cc12 | . | -6 | . | 30 | 19 | 68*
O=C(NC1CCCCC1)C(c1cccs1)N(C(=O)Cc1c[nH]c2ccccc12)c1ccc(F)cc1 (centres undefined) | -12 | 7 | 18 | 24 | 85* | 34
CCOC(=O)Cn1c(COc2ccccc2OC)[n+](C)c2ccccc21 | . | 13 | . | -14 | 8 | -12
Cc1cc(/C=C2\SC(=O)N(C)C2=O)c(C)n1-c1ccc(O)cc1 | -75 | 0 | -9 | 18 | -101 | 87*
COc1ccc(S(=O)(=O)N2CCCc3ccccc32)cc1OC | -12 | -28 | 3 | 60* | 6 | 56*
COc1ccc(/C=N/NC(=O)C(O)(c2ccccc2)c2ccccc2)cc1OC | 1 | 4 | -9 | 4 | -79 | -8
SMILES | LMP1 NFkB inh | Shn3 3UTR inh | TRPM1 prom inh | TROY NFkB inh | Peg3 promoter | TWEAK-Fn14 inh
Cc1cc(NC2CCCC2)n2ncc(-c3ccccc3)c2n1 | 9 | -1 | -24 | 81* | -65 | 90*
O=C(Nc1ccc(N2CCN(c3ncccc3C(F)(F)F)CC2)nc1)c1cccs1 | 5 | 42 | 17 | 82* | 104* | 96*
CC(C)(O[C@@H]1O[C@H](CO)[C@@H](O)[C@H](O)[C@H]1O)[C@@H]1CC=C(C(=O)O)CC1 | 3 | -8 | 1 | -23 | -25 | 13
COc1ccccc1C(=O)NC(=O)COC(=O)CNC(=O)c1ccc(Cl)cc1Cl | -8 | 3 | -1 | -3 | 11 | -1
CCN(CC)c1ccc(/C=N/NC(=O)c2cccc(S(=O)(=O)Nc3ccccc3OC)c2)c(O)c1 | 58* | 83 | 72* | -7 | 47 | -10
Cc1ccc(S(=O)(=O)NC(=O)C2(C)CCN2C(=O)Cc2ccc(C(C)(C)C)cc2)cc1 (centres undefined) | . | -7 | . | 12 | 8 | 1
COc1ccc(OC)c(N/C(C)=C/C(=O)c2ccc(Br)cc2)c1 | -2 | -19 | -28 | -11 | -105 | -14
CCOC(=O)c1sc(NC(=O)CCc2ccc(OC)cc2)nc1C | 4 | -7 | -10 | -17 | 6 | -23
Cc1ccc(/C=C/C(=O)N2CCCC(C(N)=O)C2)o1 (centres undefined) | 2 | . | -4 | -4 | -5 | 11
CCOC(=O)/C(C(=O)Nc1ccccc1Br)=C1/NC(C)(C)Cc2ccccc21 | 6 | -2 | -1 | 16 | 6 | -14
COc1cccc(CN(C)C(=O)c2cccc(S(=O)(=O)N3CCN(c4ccccc4)CC3)c2)c1 | -8 | 85* | . | 7 | 26 | 15
O=C(Cc1ccccc1)N/N=C/c1ccc(S(=O)(=O)O)o1 | 8 | -10 | 0 | 3 | 16 | -5
O=C(O)CCn1cc(/C=C/C(=O)c2ccc(Cl)cc2)c(-c2ccc(Br)cc2)n1 | 2 | 6 | 1 | 18 | 45 | 60*
CCNC(=S)Nc1ccc2c(c1)c(=O)n(C)n2Cc1cccc(C(F)(F)F)c1 | . | -2 | . | 0 | -2 | 17
CCOC(=O)C1=C(Cc2ccc(Cl)cc2)C(=O)c2ccccc2C1=O | 6 | 78 | 17 | 34 | 50* | 35
Cc1ccc(N2CC(C(=O)Nc3ccc4c(c3)OCCO4)CC2=O)cc1C (centres undefined) | -2 | 14 | -5 | 46 | 39 | 54*
Cc1nn(Cc2ccc(Cl)cc2)c(C)c1NC(=O)CSc1nc2c(c(C(F)(F)F)n1)CCc1ccccc1-2 | 14 | -5 | 2 | 19 | 14 | 23
COc1cc(C(=O)Oc2ccccc2/C=N/NC(=O)c2ccc(Cl)cc2)cc(OC)c1OC | 0 | 41 | 0 | -13 | -92 | 3
O=C(CN1CCN(S(=O)(=O)c2ccccc2)CC1)Nc1ccccc1C(=O)c1ccccc1 | 6 | 18 | -1 | 9 | 29 | -2
O=C(Nc1ccccc1)c1ccc2c(c1)OCCO2 | -8 | -35 | -54 | -64 | -199 | -3

Source: PubChem BioAssay (several laboratories)
